Laboratory results taken from PubChem BioAssay (EPA / NIEHS).
More than one record can exist for a structure, and the calls need not agree. Activity calls are given as the source filed them. The calls were made as follows: active = hit-call score of the fitted dose curve at least 0.9, where 1 is the maximum; inactive = score below 0.9.

Assays:
[1] = APR_HepG2_CellCycleArrest_24hr: Apredica 24-hour HepG2 Assay for Cell Cycle Arrest (AID 2282905); conditions: imaging, actives raise or lower the signal;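 also: cell cycle arrest scored as ratio of 2N to 4N nuclear DNA content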
Procedure, shortened: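 After 24 h exposure at 0.39–200 uM in 0.5% DMSO, fixed cells received Hoechst 33342 staining. Imaging quantified per-nucleus DNA content; gain or loss fitted against DMSO controls.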

[2] = APR_HepG2_NuclearSize_24hr: Apredica 24-hour HepG2 Assay for Nuclear Size (AID 2282907); conditions: high-content imaging, actives raise or lower the signal
Procedure, shortened: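 Nuclear size from Hoechst 33342-stained, formaldehyde-fixed HepG2 nuclei imaged by high-content microscopy, after 24 h dosing at ten concentrations from 0.39 to 200 uM in 0.5% DMSO; gain or loss relative to DMSO baseline.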

[3] = APR_HepG2_CellLoss_24hr: Apredica 24-hour HepG2 Assay for Cell Loss (AID 2282908); conditions: high-content imaging;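 also: fit in both directions so a hit may be cell loss or gain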
Procedure, shortened: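 Nuclei stained with Hoechst 33342 after formaldehyde fixation (3.7%) were imaged at 20x to count cells. Exposure lasted 24 hr, at ten concentrations from 0.39 to 200 uM in duplicate, with 0.5% v/v DMSO. Fit bidirectional, relative to DMSO.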

[4] = APR_HepG2_MicrotubuleCSK_24hr: Apredica 24-hour HepG2 Assay for Microtubule CSK Stabilty (AID 2282909); conditions: HepG2 microtubule cytoskeleton imaging, actives raise or lower the signal
Procedure, shortened: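 Fixed HepG2 cells were stained for alpha-tubulin and imaged after 24 hr exposure to ten concentrations spanning 0.39–200 uM in 0.5% DMSO. Signal change was fitted in both directions relative to DMSO; taxol was the positive control.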

[5] = APR_HepG2_MitoMembPot_24hr: Apredica 24-hour HepG2 Assay for Mitochondrial Membrane Potential (AID 2282911); conditions: imaging, actives raise or lower the signal
Procedure, shortened: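 Mitochondrial dye uptake (MitoTracker Red CMXRos, 250 nM, 30 min pre-fixation) in HepG2 after 24 hr compound exposure, 0.39–200 uM; ArrayScan images at 20x, activity fitted in both directions relative to DMSO.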

[6] = APR_HepG2_MitoMass_24hr: Apredica 24-hour HepG2 Assay for Mitochondrial Mass (AID 2282912); conditions: high-content imaging, actives raise or lower the signal
Procedure, shortened: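 Endpoint is MitoTracker Red CMXRos (250 nM, 30 min, pre-fixation) intensity from 20x high-content imaging, nuclei located by Hoechst. Human HepG2 cells received ten concentrations from 0.39 to 200 uM in 0.5% DMSO for 24 hr, duplicate wells. Bidirectional fit relative to DMSO.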

[7] = APR_HepG2_p53Act_24hr: Apredica 24-hour HepG2 Assay for p53 Activation (AID 2282913); conditions: high-content imaging, actives raise or lower the signal;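 also: p53 protein immunofluorescence averaged per cell in HepG2 with Hoechst nuclei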
Procedure, shortened: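 Following 24 hr dosing of HepG2 at 0.39–200 uM, the cells undergo formaldehyde fixation, Triton permeabilization and multiplexed antibody labeling that includes p53 (Cy5). Signal from the imaging is referenced to DMSO solvent controls.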

[8] = APR_HepG2_CellCycleArrest_72hr: Apredica 72-hour HepG2 Assay for Cell Cycle Arrest (AID 2282914); conditions: high-content imaging, actives raise or lower the signal
Procedure, shortened: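 Using multiplexed high-content imaging, HepG2 nuclei stained with Hoechst 33342 (2 ug/mL) were analysed for DNA content after fixation and permeabilization. Treatment lasted 72 hr across 0.39–200 uM in duplicate with final DMSO 0.5% v/v; DMSO served as negative control.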

[9] = APR_HepG2_CellLoss_72hr: Apredica 72-hour HepG2 Assay for Cell Loss (AID 2282915); conditions: high-content imaging
Procedure, shortened: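 Cell number comes from Hoechst 33342-labelled nuclei, imaged at 20x after 3.7% formaldehyde fixation. Dosing was 0.39–200 uM, ten concentrations in duplicate, 0.5% DMSO final, for 72 h. Bidirectional fit relative to DMSO baseline.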

[10] = APR_HepG2_P-H2AX_72hr: Apredica 72-hour HepG2 Assay for H2AX Phosphorylation (AID 2282916); conditions: imaging, actives raise or lower the signal;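 also: phospho-histone H2A.x immunostain intensity per cell marking DNA damage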
Procedure, shortened: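 Phospho-histone H2A.x immunofluorescence, multiplexed with Hoechst and c-Jun, quantified by high-content imaging. Compounds applied to HepG2 for 72 h across ten concentrations (0.39–200 uM, 0.5% DMSO), in duplicate; DMSO baseline.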

[11] = APR_HepG2_MitoMembPot_72hr: Apredica 72-hour HepG2 Assay for Mitochondrial Membrane Potential (AID 2282917); conditions: imaging, actives raise or lower the signal
Procedure, shortened: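 Membrane potential read by MitoTracker Red CMXRos (250 nM, 30 min, pre-fixation) fluorescence imaging of HepG2 after 72 hr exposure. Ten concentrations, 0.39–200 uM, duplicate wells, 0.5% DMSO; fitted in both directions against DMSO baseline.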

[12] = APR_HepG2_MicrotubuleCSK_72hr: Apredica 72-hour HepG2 Assay for Microtubule CSK Stabilty (AID 2282919); conditions: HepG2 microtubule cytoskeleton, high-content imaging, actives raise or lower the signal
Procedure, shortened: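 High-content imaging of alpha-tubulin staining in fixed HepG2 cells after 72 hr treatment with ten concentrations from 0.39 to 200 uM (0.5% DMSO). Fitting was bidirectional against DMSO; taxol served as positive control.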

[13] = APR_HepG2_P-H2AX_24hr: Apredica 24-hour HepG2 Assay for H2AX Phosphorylation (AID 2282920); conditions: high-content imaging, actives raise or lower the signal
Procedure, shortened: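 Human HepG2 liver cells, treated 24 hr with test chemicals (0.39–200 uM, final DMSO 0.5% v/v), are fixed and co-stained for phospho-H2A.x and c-Jun with Hoechst. Imaged intensity is fitted in both directions against DMSO controls.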

[14] = APR_HepG2_StressKinase_72hr: Apredica 72-hour HepG2 Assay for Stress Kinase (AID 2282921); conditions: HepG2 stress kinase (phospho-c-Jun) imaging, actives raise or lower the signal
Procedure, shortened: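 Stress kinase signal is phospho-c-Jun immunofluorescence (1:500 primary, Cy3 secondary) in fixed, permeabilized human HepG2 cells imaged at 20x. Exposure lasted 72 hr over ten concentrations from 0.39 to 200 uM, 0.5% DMSO, in duplicate. Bidirectional fit versus DMSO.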

[15] = APR_HepG2_StressKinase_24hr: Apredica 24-hour HepG2 Assay for Stress Kinase (AID 2282922); conditions: HepG2 stress kinase (phospho-c-Jun) imaging, actives raise or lower the signal
Procedure, shortened: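 High-content imaging of phospho-c-Jun immunofluorescence in fixed, permeabilized HepG2 cells after 24 h dosing. Ten concentrations, 0.39 to 200 uM, run in duplicate at 0.5% v/v DMSO; gain or loss of signal versus DMSO.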

[16] = APR_HepG2_p53Act_72hr: Apredica 72-hour HepG2 Assay for p53 Activation (AID 2282923); conditions: high-content imaging, actives raise or lower the signal;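 also: average cellular p53 protein immunofluorescence intensity in HepG2 cells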
Procedure, shortened: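 After 72 h with compound (ten points, 0.39 to 200 uM, final DMSO 0.5% v/v), fixed HepG2 cells were labelled with sheep anti-p53 and Hoechst 33342 and imaged; gain or loss versus DMSO scored.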

[17] = APR_HepG2_MitoMass_72hr: Apredica 72-hour HepG2 Assay for Mitochondrial Mass (AID 2282924); conditions: high-content imaging, actives raise or lower the signal;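 also: MitoTracker Red CMXRos stain intensity per cell imaged as mitochondrial mass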
Procedure, shortened: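 Readout is imaged MitoTracker Red (250 nM, 30 min, pre-fixation) signal, fitted bidirectionally against DMSO baseline. Human HepG2 liver cells received compound 0.39–200 uM in duplicate for 72 hr, final DMSO 0.5%.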

[18] = APR_HepG2_NuclearSize_72hr: Apredica 72-hour HepG2 Assay for Nuclear Size (AID 2282925); conditions: high-content imaging, actives raise or lower the signal
Procedure, shortened: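 Nuclear size was read by high-content imaging of Hoechst 33342 stain after formaldehyde fixation. Compounds ran 72 h on HepG2 at 0.39 to 200 uM, with final DMSO 0.5% v/v. Curves fitted both directions relative to DMSO control.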

[19] = ATG_CRE_CIS: Attagene CIS-FACTORIAL HepG2 Assay for human cAMP Responsive Element (CRE) binding protein 3 (AID 2282926); conditions: HepG2 CRE cis-reporter, Attagene multiplexed mRNA; actives raise or lower the signal
Procedure, shortened: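 Liver-derived HepG2, transfected with a CRE-containing reporter panel, exposed 24 h; transcript levels sized and quantified by capillary electrophoresis of labelled amplicons; signal changes either way referenced to vehicle.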

Measured: AC50

CC(=O)[O][Hg][c]1ccccc1
active: [2] 66.6 µM | [3] 5.21 µM | [4] 5.17 µM | [8] 28.7 µM | [9] 3.19 µM | [10] 3.55 µM | [12] 2.44 µM | [13] 1.74 µM | [14] 7.33 µM | [15] 88.1 µM | [16] 4.66 µM | [17] 83.5 µM | [19] 2.79 µM
inactive: [1] | [5] | [6] | [7] | [11] | [18]

O=C1C2(Cl)C3(Cl)C4(Cl)C(Cl)(Cl)C5(Cl)C3(Cl)C1(Cl)C5(Cl)C24Cl (stereo unspecified)
active: [1] 44.6 µM | [3] 44.5 µM | [8] 24.7 µM | [9] 22.5 µM | [10] 113 µM | [13] 46.6 µM | [14] 106 µM | [15] 60.5 µM | [16] 10.5 µM | [18] 24.1 µM | [19] 14.3 µM
inactive: [2] | [4] | [5] | [6] | [7] | [11] | [12] | [17] | [19]

Cn1sc(Cl)cc1=O
inactive: [1] | [2] | [4] | [5] | [8] | [15] | [18] | [19]
active: [3] 109 µM | [6] 117 µM | [7] 113 µM | [9] 104 µM | [10] 109 µM | [11] 120 µM | [12] 135 µM | [13] 110 µM | [14] 111 µM | [16] 106 µM | [17] 163 µM

CC(C)(C)c1cc(O)ccc1O
active: [3] 125 µM | [5] 114 µM | [6] 151 µM | [9] 144 µM | [17] 108 µM | [18] 110 µM | [19] 151 µM
inactive: all other assays above

C=C(C)C(=O)[O][Sn]([CH2]CCC)([CH2]CCC)[CH2]CCC
inactive: [1] | [2] | [4] | [5] | [11] | [12] | [14] | [15] | [19]
active: [3] 0.773 µM | [6] 0.226 µM | [7] 0.294 µM | [8] 0.188 µM | [9] 0.228 µM | [10] 0.0519 µM | [13] 0.159 µM | [16] 0.0408 µM | [17] 0.395 µM | [18] 0.0558 µM
